Only some compounds are listed: those with a hit (about 10% of all), similar ones and a draw of the others.
Pf growth 96h: inhibits malaria parasite growth, 96 h; P. falciparum luciferase reporter growth, 96 h; Potency, µM (top dose mostly 28.7 µM), inactives show top-dose activity change, negative = inhibition, hits mostly inhibitors; actives 6.9% (n = 320,000); AID 504834; also: % is scaled to controls: 0 for no effect and ±100 for the full control effect
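Delayed-death screen, second-generation endpoint: infected erythrocytes, 2% hematocrit, 0.05% parasitemia final; 96 hours at 37 C, 5% CO2; luciferase detection reagent; luminescence decrease equals reduced growth.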
NS1 inh: influenza NS1 inhibition | Potency, µM (highest dose often 46.1 µM), inactives show at the top dose activity, positive = more growth | actives 0.4% (n = 270,000) | AID 2326; calls by dose curve; also: actives are rising curves; nearly all actives have a fitted effect of over 50% in size
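In this qHTS, NS1 from influenza A is expressed in budding yeast, where it slows growth. Cells are switched from glucose to 2% galactose medium (pH 6.0, -URA), treated with compound, and growth recovery is read at OD600.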
SARS PLpro yeast: inhibitors of SARS-CoV papain-like protease in yeast; S. cerevisiae expressing SARS-CoV PLpro, growth rescue; Potency, µM (highest dose often 32.9 µM), for the others: top-dose activity, positive = growth rescue, hits mostly activators; actives 0.19% (n = 330,000); AID 485353; calls by dose curve; also: 0% is about no effect; nearly all actives have a fitted effect of over 55% in size
Pf growth 48h: inhibits P. falciparum growth in the first generation, 48 h; P. falciparum luciferase growth in erythrocytes, 48 h; Potency, µM (highest dose often 28.7 µM), for the others: at the top dose activity change, negative = inhibition, usual class: inhibitors; actives 5.9% (n = 310,000); AID 504832; also: % is scaled to controls: 0 for no effect and ±100 for the full control effect
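Read-out is firefly luciferase luminescence from an integrated reporter in P. falciparum, so falling signal marks reduced parasite growth. Infected erythrocytes were at 2% hematocrit and 0.1% parasitemia (final) in Albumax-supplemented RPMI 1640.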
* marks the source's active call; other numbers are inactive results; ? = inconclusive; / = no result given; [ ] = dose if it differs, or a comment. Unless noted, calls follow the shape of the dose curve; as a rule, active = well fitted inhibition curve with a large enough effect; inconclusive = small, poorly fitted or top-dose-only effect, or another doubt; inactive = no such curve, though single readings can be large or run the other way. Potency is read from the fitted curve at half-maximal effect.

SMILES	Pf growth 96h	NS1 inh	SARS PLpro yeast	Pf growth 48h
Cc1nonc1CN(C)C(=O)CC1C(=O)NCCN1Cc1ccccc1C(F)(F)F (stereo unspecified)	14%	3%	-2%	-16%
S=C(Nc1ccccc1Cl)NC1CCN(Cc2ccccc2)CC1	?	-2%	-3%	1%
CCn1c(CCNC(=O)c2ccc(Cl)c(Cl)c2)nnc1SCCOc1ccc(OC)cc1	10µM*	14%	2%	?
O=C(Cc1c(Cl)cccc1Cl)N/N=C/c1cccnc1	-30%	3%	2%	-20%
Nc1ccc2nc(-c3ccc(-c4nc5ccc(N)cc5[nH]4)cc3)[nH]c2c1	2.3µM*	-44%	-1%	12µM*
N=c1c(C(=O)NCc2ccccc2)cc2c(=O)n3ccccc3nc2n1CCCN1CCOCC1	-14%	-12%	3%	5.9µM*
O=C(O)c1ccncc1.O=C(O)c1ccncc1.[Cl][Pt]([Cl])([Cl])[Cl]	/	-13%	/	/
Clc1cccc(OCCCn2ccnc2)c1	?	-5%	-2%	-9%
Clc1ccc(C(Cn2ccnc2)OCc2csc3c(Cl)cccc23)c(Cl)c1 (stereo unspecified)	2.6µM*	/	/	1µM*
O=C(CN1CCC(C(=O)c2ccc(F)cc2)CC1)Nc1ccccc1	?	0%	6%	?
CC(C)CCNC(=O)c1cc(C(=O)c2cc(F)ccc2O)cn(CCC(C)C)c1=O	?	/	0%	1.5µM*
COc1ccccc1Nc1nc(NCC2CCCO2)c2ccccc2n1 (stereo unspecified)	1µM*	-5%	-3%	?
COc1cccc(NC(=O)C(NC2CCCC2)c2ccccc2)c1 (stereo unspecified)	?	-1%	-1%	?
C/C(N)=C(/C#N)C(=O)CSc1cc(C)c2ccccc2n1	32%	-7%	0%	-9%
CCOc1cc(CNCCSc2nnnn2C)cc(Br)c1OCc1ccccc1F	8.3µM*	-1%	-1%	?
CCCCn1c(N)c(N(CCOC)C(=O)c2ccc(C)o2)c(=O)[nH]c1=O	11%	/	/	3%
O=c1c2nncn2c2cccnc2n1CCNc1ncc(C(F)(F)F)cc1Cl	-19%	3%	1%	?
COc1ccc(N=C(C)c2c(O)[nH]c(=O)[nH]c2=O)cc1	-6%	9%	1%	25%
O=C(CN1CCOCC1)Nc1ccc2c(c1)CCC2	134%	-33%	2%	137%
O=C(CNc1cccc(S(=O)(=O)N2CCCC2)c1)Nc1ccc(C(F)(F)F)cc1	1.9µM*	/	10%	4.1µM*
C[C@](O)(CS(=O)(=O)c1ccc(F)cc1)C(=O)Nc1ccc(C#N)c(C(F)(F)F)c1	?	/	/	-29%
COc1ccc(O)c(CN2CCCC(N3CCN(c4ccccc4OC)CC3)C2)c1 (stereo unspecified)	0%	21%	-1%	?
Cc1cc(Cl)ccc1NC(=S)NCc1ccccc1	2%	-12%	-1%	-7%
COc1ccc(S(=O)(=O)N(Cc2ccccc2)c2ccccc2C(=O)O)cc1	13µM*	?	-4%	2%
CN1CCN(CCCNC(=O)c2ccc(Cn3c(=S)[nH]c4ccc(Br)cc4c3=O)cc2)CC1	1%	/	0%	?
SMILES	Pf growth 96h	NS1 inh	SARS PLpro yeast	Pf growth 48h
COc1ccc(-n2c(=S)[nH]c3cc(C(=O)N4CCN(c5ccccc5)CC4)ccc3c2=O)cc1	2.1µM*	11%	13%	-9%
CCOC(=O)c1ccc(NS(=O)(=O)c2cc3c4c(c2)CCN4C(=O)CC3)cc1	7%	/	1%	?
Cc1cccc(C(=O)Nc2nnc(Cc3ccccc3)s2)c1	10µM*	5%	-7%	?
O=C(NC1CCCC1)C(c1ccccn1)N(C(=O)c1csnn1)c1ccccc1Br (stereo unspecified)	2.1µM*	/	1%	6%
CC1CCCCN1CCNC(=O)c1ccc2c(=O)n(Cc3ccc(Cl)cc3)c(=S)[nH]c2c1 (stereo unspecified)	8%	27%	1%	3.7µM*
COc1cccc(C(c2nnnn2CCc2ccccc2)N2CCN(c3ccccc3)CC2)c1OC (stereo unspecified)	?	-14%	-41%	4.7µM*
CCOC(=O)c1c(NC(=O)c2cccnc2)sc(C(C)=O)c1C	?	-2%	13%	26%
Cc1ccc(Cn2nc(C)c(NC(=O)CSc3nc4c(c(C(F)(F)F)n3)CCc3ccccc3-4)c2C)cc1	?	1%	2%	?
COc1cc2ncnc(NCc3ccc(F)cc3)c2cc1OC	10µM*	1%	-1%	/
CCCCC[C@H](O)/C=C/[C@H]1CCC(=O)[C@@H]1CCCCCCC(=O)N1CCCCC1CO (stereo partly specified)	?	8%	-2%	9.3µM*
CN(C)CCNC(=O)c1onc(CSc2ccc(F)cc2)c1C(=O)NCCN(C)C	3%	19%	-4%	13µM*
CC(OC(=O)CCC(=O)c1ccc(F)cc1)C(=O)NC1CCCCC1C (stereo unspecified)	15%	-1%	22%	4%
Cc1cccc(C)c1-n1c(C)cc(/C=N/NC(N)=S)c1C	?	-48%	10µM*	/
COc1ccc(NC(=O)C2CC(=O)N/C(=N/NC(=O)c3ccc(Cl)cc3)S2)cc1 (stereo unspecified)	?	-2%	2%	17%
CCCc1c(NC(=O)Nc2ccc(F)cc2)cnn1-c1ccc(Cl)cc1	?	0%	-2%	6.6µM*
Cc1onc(-c2ccccc2)c1C(=O)Nc1nncs1	9%	13%	4%	5%
Cc1ccc(CNC(=O)CNC(=O)[C@@H]2Cc3ccccc3CN2)cc1	7%	-5%	1%	12%
Cc1ccc2c(c1)NC(=O)C(CC(=O)Nc1ccc(Br)c(C)c1)O2 (stereo unspecified)	12%	5%	0%	2%
CCOc1ccc(S(=O)(=O)N2CCC(C(=O)N3CCN(c4ccccc4F)CC3)CC2)cc1C	2%	21%	-3%	-19%
CC(Oc1ccc(Cl)cc1Cl)c1nc(-c2ccc(NC(=O)c3ccco3)cc2)no1 (stereo unspecified)	0.93µM*	-3%	-35%	/
COC(=O)C1=C(c2cccc(OCc3ccccc3)c2)C[C@@H]2CC[C@H]1N2C(=O)NC1CCN(Cc2ccccc2)CC1	?	/	-1%	13µM*
C[C@H](CO)N1C[C@H](C)[C@@H](CN(C)S(=O)(=O)c2ccccc2)Oc2c(NC(=O)C3CCCCC3)cccc2C1=O	/	/	-1%	/
CCn1ncc2c(OCc3ccc(C#N)cc3)cc(C)nc21	15µM*	-46%	-10%	/
NC(=O)NC(=O)CC1S/C(=N/N=C/c2ccccc2)NC1=O (stereo unspecified)	?	13%	0%	-34%[1.15 µM]
O=C(COc1ccccc1F)Nc1ccc2c(c1)OCCO2	31%	-6%	-1%	96%
COc1ccc(C2CCCN2CC(O)COc2ccccc2C(C)C)cc1 (stereo unspecified)	13µM*	-3%	-1%	12µM*
CCCS(=O)(=O)NCCc1csc(-c2cccnc2)n1	/	-1%	/	/
N#CCN(N=Nc1ccccc1)c1ccccc1	0%	-5%	7%	10µM*
Cc1ccc(NC(=O)C(NC2CCCC2)c2ccccc2)cc1Cl (stereo unspecified)	12µM*	/	-9%	13µM*
Cc1ccc2nc(N3CCN(C)CC3)c(C=O)c(=O)n2c1	17%	-2%	-1%	17%

High-throughput results (PubChem)
